Reference: ChEMBL document CHEMBL3433997, “St. Jude Leishmania screening dataset” (2016)

Target: Solute carrier family 2, facilitated glucose transporter member 1 (Homo sapiens) (UniProt P11166)
Assay: ST_JUDE_LEISH: Cytotoxicity at 2uM final concentration against transgenic Leishmania Mexicana promastigotes LmGLUT1 that are glucose transport deficient and complemented with the human glucose transporter GLUT1. Activity is measured by DNA content using SYBR green in vitro
Format: functional

Chain of Solute carrier family 2, facilitated glucose transporter member 1 (Homo sapiens) (P11166 whole entry): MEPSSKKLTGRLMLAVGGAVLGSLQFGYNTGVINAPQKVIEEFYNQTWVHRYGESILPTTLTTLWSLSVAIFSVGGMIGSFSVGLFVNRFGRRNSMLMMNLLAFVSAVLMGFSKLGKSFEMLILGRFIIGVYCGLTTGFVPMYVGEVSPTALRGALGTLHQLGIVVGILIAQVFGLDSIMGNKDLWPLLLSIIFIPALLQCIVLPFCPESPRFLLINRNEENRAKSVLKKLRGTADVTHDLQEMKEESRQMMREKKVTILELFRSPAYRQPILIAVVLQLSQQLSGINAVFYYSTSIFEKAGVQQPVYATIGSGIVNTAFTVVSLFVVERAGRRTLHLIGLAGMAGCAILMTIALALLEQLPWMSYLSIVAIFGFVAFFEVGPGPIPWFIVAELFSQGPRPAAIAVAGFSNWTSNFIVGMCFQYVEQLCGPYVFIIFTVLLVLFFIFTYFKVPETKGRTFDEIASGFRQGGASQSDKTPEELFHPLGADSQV

Row | Structure (SMILES) | inhibition [%]
1 | FC(F)(F)c1ccc2[nH]c(-c3ccc(-c4cccc(CNCC5CCCO5)c4)cc3)nc2c1 (centres undefined) | 3.87
2 | Cc1cnc(C(=O)Nc2cccc(-c3csc(-c4nc5ccccc5[nH]4)c3)c2)cn1 | 5.41
3 | CC(=O)N[C@H](C(=O)Nc1ccc(-c2ccc(-c3nc4cc(C(F)(F)F)ccc4[nH]3)s2)cc1)C(C)C | 5.68
4 | COc1cc2nc(N3CCC(CNC(=O)c4ccc(-c5ccc(-c6noc(C)n6)cc5)cc4)CC3)nc(N)c2cc1OC | 64.1
5 | CCOC(=O)C1CCN(CCOc2cc(NC(=O)/C=C/c3ccccc3Cl)ccc2Br)CC1 | 8.71
6 | CCc1cn2c3c(cc(C(=O)N[C@@H](Cc4ccccc4)[C@H](O)CNC(C)(C)CCCC(C)C)cc13)N(C)S(=O)(=O)C2 | 2.45
7 | c1csc(-c2nc(NCC3CCCO3)ncc2-c2ccsc2)n1 (centres undefined) | 1.71
8 | CC1CCN(c2nc(C(=O)NCCc3ccc(Cl)c(Cl)c3)c(C(C)C)s2)CC1 | 0.93
9 | CCC(=Cc1cccc([N+](=O)[O-])c1)C(=O)NCC1CCN(c2nc3cc(OC)c(OC)cc3c(=N)[nH]2)CC1 | 5.64
10 | COc1ccc2nccc(NC(=O)N3CCC(NCCOc4cc(F)cc(F)c4)CC3)c2n1 | 8.02
11 | Cc1ccccc1C1CCN(C2CCC(NC(=O)/C=C/c3ccc(C#N)cc3)CC2)CC1 (centres undefined) | 3.43
12 | O=C(NCc1cccc2ccccc12)c1ccc(CNC2CCN(Cc3ccccc3)CC2)cc1 | 1.65
13 | N#Cc1ccc(N2CCN(Cc3cccc(-c4cccc(-c5nc6cc(F)ccc6[nH]5)c4)c3)CC2)nc1 | 3.5
14 | COc1ccc(-c2onc(C(F)(F)F)c2-c2ccc(Br)cc2)c(O)c1 | 2.09
15 | Cc1ccc(C(=O)NC2CCN(CCNC(=O)Nc3cc(C)nc4ccccc34)CC2)cc1 | -1.56
16 | CC(NC(=O)c1ccc(O)c(-c2ccc(Cl)c(Cl)c2)c1)C(=O)NC1CCCCC1 (centres undefined) | 5.53
17 | CC(C)(C)c1ccc(CN2CCCCC(NC(=O)c3cc(-c4ccccc4F)cs3)C2)cc1 (centres undefined) | -1.83
18 | CC12CCC(C(=O)N(CC(O)Cn3c4ccc(Cl)cc4c4cc(Cl)ccc43)C1=O)C2(C)C (centres undefined) | 2.14
19 | Fc1cccc(CNc2ncc(-c3ccsc3)c(-c3nccs3)n2)c1 | 1.64
20 | Cc1cccc2nc(-c3ccc(-c4ccc(C(=O)NCCN5CCCC5)cc4)s3)[nH]c12 | 1.13

Row | Structure (SMILES) | inhibition [%]
21 | Cc1ccc(C(=O)N2CCN(Cc3nccs3)CC2)cc1 | 1.23
22 | NS(=O)(=O)c1ccc(CNc2ccc3ncc(-c4ccc(Cl)cc4)n3n2)cc1 | -0.09
23 | Fc1cccc(COc2ccc(Nc3ncnc4sc(C#CCNC5CCCC5)cc34)cc2Cl)c1 | 2.71
24 | N#Cc1ccc(CN2CCC(Oc3ccc(NC(=O)c4ccco4)cc3Cl)CC2)cc1 | 0.38
25 | O=C(Nc1cc(C(F)(F)F)ccc1N1CCOCC1)C(Cl)(Cl)Cl | 10.4
26 | O=C(NCCNc1nc(NCCNC(=O)Nc2ccccc2)c2ccc(=O)n(-c3c(F)cccc3F)c2n1)Nc1ccccc1 | 2.75
27 | COc1ccccc1CNC(=O)c1cc(C2CC2)nc2c1cnn2C(C)C | 15.2
28 | O=C(Cc1cccc(Cl)c1)Nc1cccc(-c2c[nH]c3nc(Nc4cccc(OCc5ccccc5)c4)ncc23)c1 | 6.67
29 | CC(=O)Nc1nc(C(=O)Nc2cccc(-c3ccc(-c4nc5cccc(C)c5[nH]4)s3)c2)cs1 | 6.86
30 | CS(=O)(=O)NCCCNCc1cccc(-c2cccc(-c3nc4cc(F)ccc4[nH]3)c2)c1 | 1.53
31 | O=C(CSc1nc2ccccc2c(=O)n1C1CC1)Nc1cc(C(F)(F)F)ccc1Cl | -0.03
32 | COc1cccc(NC(=O)Cn2c(C)c(C(=O)C(F)(F)F)c3ccccc32)c1 | 2.88
33 | Cc1ccc(-c2nc(N3CCN(C(=O)c4ccco4)CC3)c3ccccc3n2)cc1 | 2.55
34 | Cn1cnc(CCNC(=O)c2cccc(-c3cccc(-c4nc5cc(C(F)(F)F)ccc5[nH]4)c3)c2)c1 | -1.68
35 | Cc1nc(C)c(-c2ccc(Cl)cc2Cl)c(O)c1Br | 1.43
36 | CCN(CC)CCNC(=O)/C(=C/C=C/c1cc2cc(Cl)c(Cl)cc2[nH]1)OC | 2.44
37 | Nc1ncc(-c2cc3ccccc3o2)c(N)n1 | 3.02
38 | CC(=O)Nc1nc(C(=O)Nc2cccc(-c3ccc(-c4nc5cc(F)ccc5[nH]4)cc3)c2)cs1 | 2.38
39 | O=C(NC1CCC(CCN2Cc3cccc(C(F)(F)F)c3C2)CC1)c1cccc(-c2cccnc2)c1 (centres undefined) | 3.38
